PI5P4K alpha inh: qHTS for Inhibitors of phosphatidylinositol 5-phosphate 4-kinase (PI5P4K); Phosphatidylinositol 5-phosphate 4-kinase type-2 alpha (Homo sapiens), P48426; PI5P4Kalpha enzyme, ADP-Glo luminescence, 60 min; active compounds read low; max response, %; hit rate 1.2% among 330,000; active = max response of -50% or lower; inconclusive = between -30% and -50%; inactive = -30% or higher; also: value at the top dose of about 77 µM
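Luminescence from ADP-Glo served as readout of PI5P4Kalpha activity in a qHTS format. Reaction: enzyme, substrate, compound, ATP at 5 microM final, 60 min at RT.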
BLM inh: qHTS Assay for Inhibitors of Bloom's syndrome helicase (BLM); RecQ-like DNA helicase BLM (Homo sapiens), P54132; recombinant BLM DNA unwinding, fluorescence dequenching; Potency, µM (top dose mostly 56.1 µM), for the others: at the highest dose activity change, negative = inhibition, most hits filed as inhibitors; hit rate 0.2% among 350,000; AID 2528, 2010;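 also: potency is read from the fitted curve at half-maximal effect; plate controls were vehicle for no effect and no enzyme for full effect; nearly all actives have a fitted effect of over 35% in size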
RECQ1 inh: qHTS Assay for Inhibitors of RecQ-Like Dna Helicase 1 (RECQ1); ATP-dependent DNA helicase Q1 (Homo sapiens), P46063; RECQ1 DNA unwinding, red fluorescence kinetic read; Potency, µM (titrated, usually from 57.3 µM), for the others: at the top dose activity, negative = inhibition, most hits filed as inhibitors; AID 2549, 2010; hit rate 0.54% among 240,000;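 also: potency is read from the fitted curve at half-maximal effect; plate controls were vehicle for no effect and no enzyme for full effect; nearly all actives have a fitted effect of over 30% in size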
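RECQ1T1 50 nM; forked duplex (20 bp + 30-nt ss tails) 200 nM, ATP 2 mM final; pH 8.0, 2 mM MgCl2, 2.5 ug/ml poly(dI-dC); 15 min compound preincubation; discontinuous kinetic read over 2 h at RT.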
FEN1 inh: qHTS Assay for the Inhibitors of Human Flap endonuclease 1 (FEN1). P39748. Recombinant FEN1 flap cleavage, fluorescence, 15 min. Potency, µM (titrated, usually from 114 µM), for inactives: at the top dose activity change, negative = inhibition, most hits filed as inhibitors. hit rate 0.35% among 390,000. AID 588795, 2011; also: potency is read from the fitted curve at half-maximal effect; nearly all actives have a fitted effect of over 65% in size
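Potency values derive from four-parameter Hill fits of normalized qHTS data. The reaction used 10 nM FEN1 preincubated 15 min at room temperature with compound, then 50 nM DNA substrate, read at 0 and 15 min.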
APEX1 inh: qHTS Assay for Inhibitors of the Human Apurinic/apyrimidinic Endonuclease 1 (APE1); AID 2517, 2012; hit rate 0.35% among 350,000; DNA repair nuclease/redox regulator APEX1 (Homo sapiens), P27695; recombinant APE1, TAMRA/BHQ-2 abasic DNA cleavage fluorescence; Potency, µM (doses to about 65.8 µM), for inactives: at the highest dose activity change, negative = inhibition, hits mostly inhibitors;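 also: potency is read from the fitted curve at half-maximal effect; plate controls were vehicle for no effect and reference inhibitor for full effect; nearly all actives have a fitted effect of over 55% in size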
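Activity was derived from the fluorescence gain between first and third kinetic reads (60 s intervals, ex 525/em 598 nm) after 50 nM THF-abasic TAMRA/BHQ-2 duplex was added to 0.75 nM APE1 preincubated 15 min with compound.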
GCN5L2 inh: qHTS Assay for Inhibitors of GCN5L2. hit rate 0.21% among 390,000. Potency, µM (highest dose often 58.9 µM), inactives show at the top dose activity change, negative = inhibition, hits mostly inhibitors. Histone acetyltransferase KAT2A (Homo sapiens), Q92830. GCN5L2 HAT assay, ThioGlo1 CoA-SH fluorescence; also: potency is read from the fitted curve at half-maximal effect
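Fluorescence readout, Ex340nm/Em540nm: ThioGlo1 (50uM final) reacts with free CoA thiol released as 20nM GCN5L2 acetylates H3(1-25) peptide (75uM) using acetyl-CoA (70uM). Compound and enzyme sat 15 min beforehand; 20 min room-temperature reaction.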
Active calls of the source: *; i = inactive; ? = inconclusive; nt = no result shown. A selection: hits, their analogues and other compounds. The true share with any hit is near 1.5%. Unless noted, calls follow the shape of the dose curve; as a rule, active = well fitted curve in the direction sought with a large enough effect; inconclusive = small, poorly fitted or top-dose-only effect, or another doubt; inactive = no such curve, though single readings can be large; an effect the other way counts as inactive or inconclusive. Unless noted, % is scaled to controls: 0 for no effect and ±100 for the full control effect.

SMILES	PI5P4K alpha inh	BLM inh	RECQ1 inh	FEN1 inh	APEX1 inh	GCN5L2 inh
CSc1ccc(CNC(=O)c2cc3c(=O)n(Cc4ccco4)ccc3nc2C)cc1	nt	0.6%	nt	89.1µM*	nt	-6.8%
C[C@@H]1[C@H](c2ccccc2)OCCS(=O)(=O)N1Cc1ccccc1F	nt	nt	nt	-26.8%	nt	nt
CCOC(=O)C1=C(C)N(CCCC(=O)O)C(=O)NC1c1ccccc1OS(=O)(=O)c1ccccc1[N+](=O)[O-] (stereo not drawn)	-75.8*	nt	nt	-4.0%	nt	nt
O=C(O)C(O)c1ccco1 (stereo not drawn)	-60.3*	?	-11.1%	?	1.9%	-15.4%
Cc1cc(C(=O)COC(=O)c2ccco2)c(C)n1Cc1ccco1	-54.8*	-12.8%	-14.0%	12.7%	?	-6.1%
O=C1CSC(=S)N1/N=C/c1ccc2c(c1)OCCO2	-57.4*	-1.2%	nt	5.2%	8.8%	-9.9%
CCOC(=O)Cc1cc(=O)n2[nH]c(C)c(-c3ccccc3OC)c2n1	0.4	-5.8%	-14.9%	3.1%	-5.8%	-0.1%
N#CC(CCc1ccc([N+](=O)[O-])cc1)(CCc1ccc([N+](=O)[O-])cc1)C(N)=O	-84.6*	nt	nt	-7.2%	nt	nt
C#CCOCCOCCOCCNc1nc(N2CCN(C(=O)CCCCCCCCCCNC(=O)Cn3cc(CCCCCN)nn3)CC2)nc(N2CCN(C(=O)CCCCCCCCCCNC(=O)Cn3cc(C[C@@H](C)O)nn3)CC2)n1	-64.9*	nt	nt	79.4µM*	?	1.8%
O=C(COC(=O)c1ccc(Cl)c(S(=O)(=O)N2CCCCCC2)c1)NCc1ccccc1	3.5	nt	nt	nt	nt	nt
O=C(O)c1cc(=O)c2c(Cl)cc(Cl)cc2[nH]1	-58.9*	5.2%	-10.8%	15.3%	-8.5%	-9.8%
CC(Cc1n[nH]c(=S)o1)c1ccccc1 (stereo not drawn)	-21.5	0.9%	-2.6%	-17.6%	0.2%	-2.6%
CCC(=O)OC1=C(C(C)=O)N(Cc2ccccc2)S(=O)(=O)c2ccccc21	nt	-4.1%	nt	-4.6%	nt	-4.2%
CC1CCc2c(sc(NC(=O)/C=C/c3cccs3)c2C(=O)O)C1 (stereo not drawn)	?	-6.0%	nt	2.5%	11.9µM*	-19.5%
CC(NC1CCCCC1)C(=O)NN=C(c1ccccc1)c1ccccc1 (stereo not drawn)	5.7	-3.2%	28.2µM*	-6.4%	-3.9%	-3.1%
CCc1ccc2nc(N3C(=O)C(O)=C(C(=O)c4ccco4)C3c3cccs3)sc2c1 (stereo not drawn)	-58.7*	-18.0%	-4.5%	-6.3%	-7.2%	?
Cc1[nH]n2cnnc2c(=O)c1Br	-51.2*	-6.2%	i	16.1%	15.7%	?
CC1=CC(=O)N(c2cccc3c(N4C(=O)C=C(C)C4=O)cccc23)C1=O	-62.8*	nt	nt	-3.6%	nt	nt
CC(=O)c1cccc(NC(=O)c2cnn3ccccc23)c1	?	-1.3%	-11.2%	10.4%	0.7%	-7.5%
COc1ccc(-c2nnc(SCC(=O)Nc3c(C)cccc3C)nc2-c2ccc(OC)cc2)cc1	nt	-7.6%	nt	-11.1%	nt	-1.4%
CN(C)c1ccc(/C=C/N2C=CCc3c2ccc2ccccc32)cc1	nt	nt	nt	11.2µM*	nt	nt
CC#N	nt	nt	-4.8%	nt	4.7%	nt
O=C(/C=C/c1ccc(O)c(O)c1)c1ccc(O[C@@H]2O[C@H](CO)[C@@H](O)[C@H](O)[C@H]2O)c(O)c1O	nt	-0.2%	-10.4%	nt	?	-22.0%
CC(C)CS(=O)(=O)c1oc(-c2ccc(F)cc2)nc1S(=O)(=O)c1ccccc1	nt	-12.2%	nt	-16.1%	nt	-8.7%
Cc1cc(-c2[nH]nc3c2C(c2ccsc2)C(C#N)=C(N)O3)c(C)s1 (stereo not drawn)	-52.3*	-15.3%	-6.2%	2.4%	9.0%	-8.4%
SMILES	PI5P4K alpha inh	BLM inh	RECQ1 inh	FEN1 inh	APEX1 inh	GCN5L2 inh
O=C1Nc2ccccc2/C1=C\C(=O)c1ccccc1	1.2	0.6%	nt	-15.3%	-7.2%	-1.0%
Cc1ccc(NC(=O)CSc2nnc(-c3ccco3)c(-c3ccco3)n2)cc1	-74.7*	?	?	?	?	?
Cc1ccc(-c2nn(-c3ccccc3)cc2C(=O)O)o1	nt	0.6%	31.6µM*	nt	?	?
Cc1ccc2nc(N3C(=O)C(O)=C(C(=O)c4ccco4)C3c3ccc(O)cc3)sc2c1 (stereo not drawn)	nt	-13.3%	nt	nt	-13.8%	-20.4%
Cc1ccc(C)c2c1NC(C(=O)O)C1CC=CC21 (stereo not drawn)	nt	nt	nt	17.8µM*	nt	nt
O=C(N/N=C/c1ccco1)C1CC1	3.3	-15.3%	3.0%	0.2%	32.5%	0.8%
Nc1nc(N=Nc2ccc(O)cc2)cc(=O)[nH]1	-51.8*	nt	nt	nt	nt	nt
OC[C@H]1OC(O)[C@@H](O)[C@@H](O)[C@H]1O (stereo partly drawn)	nt	4.2%	-8.8%	nt	-4.7%	0.0%
CCOC(=O)C1=C(O)C(=O)N(c2ccccc2)C1c1cccc([N+](=O)[O-])c1 (stereo not drawn)	-4.5	-1.7%	22.6%	-0.8%	-4.2%	3.2%
O=C(N/N=C/c1ccc(O)c(O)c1O)/C(=C/c1ccc([N+](=O)[O-])cc1)NC(=O)c1ccccc1	-86.1*	-15.2%	3.6%	?	1.4%	-4.8%
CN=c1scc(-c2cccs2)n1/N=C/c1ccc(O)c(O)c1O	-75.4*	-18.4%	6.31µM*	35.5µM*	6.31µM*	-0.1%
CCOC(=O)C1=C(O)/C(=C/c2ccc(-c3ccccc3C(=O)O)o2)SC1=Nc1ccc(OC)cc1	-54.7*	-4.4%	-26.6%	?	?	-5.7%
Cc1ccc(NCc2ccccc2OCc2ccccc2F)cc1	20.9	-23.2%	-14.0%	-14.4%	-10.4%	-5.1%
Brc1ccc(-c2csc(N3CCCCC3)n2)cc1	nt	nt	nt	nt	11.6%	-1.9%
N#Cc1c(-c2ccccc2)cc(-c2ccc(O)cc2)nc1N	-4.8	-23.8%	nt	?	-15.7%	-9.8%
Cc1ccccc1-c1n[nH]c(=S)n1/N=C/C=C/c1ccco1	-83.8*	-9.9%	?	15.8µM*	?	-7.8%
CC(Sc1ncc(S(=O)(=O)c2ccc(C(C)C)cc2)c(N)n1)C(=O)Nc1ccccc1 (stereo not drawn)	nt	-9.3%	nt	3.4%	nt	-13.8%
O=S(=O)(O)c1cccc(N=Nc2c(O)ccc3ccccc23)c1	-54.3*	-8.1%	-14.0%	?	?	2.2%

Bioassay records as filed in PubChem.
